In the supplement of paper PMC11001985:

molecular target: ACLY (lysine site: K991) (UniProt P53396); assay: lysine labeling ratio R10:1 (500 µM / 50 µM probe), SILAC-ABPP in living cells; higher = lower intrinsic lysine reactivity toward the probe, active = 2 or less; settings: HeLa; probe concentrations 500 vs 50 µM
Protocol: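 Living HeLa cells (SILAC light/heavy) in PBS at room temperature were labeled with 50 µM versus 500 µM of the lysine-reactive, reductant-cleavable probe OPA-S-S-alkyne (SILAC labeling time not stated). Probe-modified peptides were CuAAC-biotinylated, captured on neutravidin and eluted with DTT/IAA, then quantified by LC-MS/MS. R = median peptide ratio per lysine (500/50 µM), combined over 3 forward and 3 reverse SILAC replicates. Ratios are capped at 20; R < 2 = hyper-reactive.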

ACLY (lysine site: K991), sequence (P53396 whole entry): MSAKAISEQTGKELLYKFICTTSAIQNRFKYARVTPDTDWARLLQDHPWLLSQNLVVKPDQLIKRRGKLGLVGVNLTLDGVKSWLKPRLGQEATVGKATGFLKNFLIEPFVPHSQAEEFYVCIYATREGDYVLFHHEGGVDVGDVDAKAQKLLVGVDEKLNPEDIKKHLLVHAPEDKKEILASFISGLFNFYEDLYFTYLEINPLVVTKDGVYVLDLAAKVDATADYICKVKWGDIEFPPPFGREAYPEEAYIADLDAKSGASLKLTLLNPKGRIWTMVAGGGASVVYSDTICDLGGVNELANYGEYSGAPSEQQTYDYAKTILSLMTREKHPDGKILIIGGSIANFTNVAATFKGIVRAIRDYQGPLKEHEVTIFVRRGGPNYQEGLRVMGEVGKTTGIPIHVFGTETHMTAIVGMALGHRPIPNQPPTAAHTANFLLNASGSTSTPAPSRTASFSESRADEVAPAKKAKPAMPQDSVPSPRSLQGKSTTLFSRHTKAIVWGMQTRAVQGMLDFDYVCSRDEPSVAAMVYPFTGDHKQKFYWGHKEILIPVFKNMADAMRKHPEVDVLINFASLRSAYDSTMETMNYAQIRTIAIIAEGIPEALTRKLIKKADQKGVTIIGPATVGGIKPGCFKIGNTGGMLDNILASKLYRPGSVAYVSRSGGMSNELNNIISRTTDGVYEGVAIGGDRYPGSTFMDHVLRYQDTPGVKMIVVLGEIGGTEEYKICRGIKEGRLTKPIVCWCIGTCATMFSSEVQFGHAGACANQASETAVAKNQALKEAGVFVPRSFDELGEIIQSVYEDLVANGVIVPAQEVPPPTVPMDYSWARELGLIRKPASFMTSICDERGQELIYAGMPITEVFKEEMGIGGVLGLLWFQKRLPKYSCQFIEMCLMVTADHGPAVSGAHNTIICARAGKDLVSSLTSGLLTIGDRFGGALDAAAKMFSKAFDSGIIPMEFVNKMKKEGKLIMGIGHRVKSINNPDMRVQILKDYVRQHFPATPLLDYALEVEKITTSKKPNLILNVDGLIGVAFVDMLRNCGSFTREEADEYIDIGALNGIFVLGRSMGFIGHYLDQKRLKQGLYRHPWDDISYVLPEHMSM

Compound	lysine labeling ratio R10:1
C#CCNC(=O)CCSSCCC(=O)NCCc1ccc(C=O)c(C=O)c1	2.27 (inactive)
